Compound activity as filed in PubChem BioAssay.
Compounds with a hit are over-represented: about 3.4% of the library has one in this group of screens.
MITF inh: human MITF inhibition, primary screen. AlphaScreen MITF homodimerization, bead proximity signal. 650,000 compounds, 0.91% hits. O75030. AID 1259374. inhibition, % at 2.6 µM; in the data active = inhibition above about 50%;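 also: 0% = vehicle wells with protein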
GPR151 activ: human GPR151 activation. Q8TDV0. PathHunter beta-arrestin GPR151 cells, luminescence. activation, % at 11.2 µM. 650,000 compounds, 1% hits. AID 1508602; in the data active = activation above about 4.9%;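 also: 0% = median of compound wells and 100% = cells with positive control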
TEAD-YAP block: TEAD-YAP interaction inhibition | HEK-TIYL cells, TEAD-Gal4/YAP UAS-luciferase luminescence | inhibition, % at 9.12 µM | 640,000 compounds, 1.4% hits | AID 1259422; in the data active = inhibition above about 32%;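 also: 0% = median of test compound wells and 100% = reference inhibitor wells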
FBW7 act: activators of human E3 ligase FBW7; AID 1259310; Q969H0; normalized activity (activation), % at 26.1 µM; AlphaScreen FBW7–phospho-cyclin E peptide binding, activator screen; 650,000 compounds, 0.13% hits; in the data active = normalized activity above about 1.9%;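 also: purified mutant Fbw7 with reduced substrate affinity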
Target sequence (Q969H0 whole entry, looked up): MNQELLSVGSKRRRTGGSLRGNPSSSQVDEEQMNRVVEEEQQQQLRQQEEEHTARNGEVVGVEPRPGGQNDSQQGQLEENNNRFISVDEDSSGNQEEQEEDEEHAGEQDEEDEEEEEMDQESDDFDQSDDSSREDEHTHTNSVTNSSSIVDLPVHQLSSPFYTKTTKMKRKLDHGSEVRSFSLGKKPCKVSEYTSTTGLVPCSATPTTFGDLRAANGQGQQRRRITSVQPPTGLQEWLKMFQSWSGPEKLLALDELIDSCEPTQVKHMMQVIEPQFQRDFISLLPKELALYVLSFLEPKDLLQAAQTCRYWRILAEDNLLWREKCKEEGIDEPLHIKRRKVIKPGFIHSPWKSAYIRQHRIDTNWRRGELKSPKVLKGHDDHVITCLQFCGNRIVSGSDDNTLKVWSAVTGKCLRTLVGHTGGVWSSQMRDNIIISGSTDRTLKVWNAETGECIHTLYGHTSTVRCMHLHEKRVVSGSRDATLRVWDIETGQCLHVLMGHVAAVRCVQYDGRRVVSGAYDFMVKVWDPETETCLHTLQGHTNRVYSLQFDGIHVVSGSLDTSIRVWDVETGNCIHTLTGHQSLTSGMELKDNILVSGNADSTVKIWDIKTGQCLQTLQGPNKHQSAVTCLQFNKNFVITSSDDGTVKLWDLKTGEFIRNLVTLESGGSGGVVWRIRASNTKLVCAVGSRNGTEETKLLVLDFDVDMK
GPR151 conf act: human GPR151 activation, confirmation screen; AID 1508609; activation, % at 11.2 µM; GPR151 PathHunter beta-arrestin cells, luminescence, 90 min; % of EA-reagent control over plate median; 6,700 tested, under 10 active; shares compounds with GPR151 activ;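 active = mean percent activation across replicates above the confirmation screen cutoff of 4.91%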
GPR119 counter: counter-screen for GPR151 activators: effect on human GPR119. shares compounds with GPR151 activ. GPR119 PathHunter beta-arrestin cells, luminescence, 90 min; 0 = compound-well median, 100 = enzyme-acceptor control. activation, % at 11.2 µM. 6,700 compounds, 0.3% hits;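 active = mean percent activation in the counterscreen above 29.09%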;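 also: counterscreen on off-target GPR119 to flag nonselective hits from the GPR151 activator screen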
Starred values were filed as active, the others as inactive; · = no result shown.

SMILES	MITF inh	GPR151 activ	TEAD-YAP block	FBW7 act	GPR151 conf act	GPR119 counter
Cc1cc(C)c2[nH]c(=O)c(CN(CCCO)Cc3nnnn3CCc3ccccc3)cc2c1	10.2	6.0*	13.8	0.6	1.2	9.1
O=C1N[C@@H](CO)C(=O)N2CCN(C(=O)OCc3ccccc3)C[C@H]12	0.2	0.0	0.9	0.1	·	·
O=C(Cc1ccc([N+](=O)[O-])cc1)NNC(=O)c1ccccc1F	11.9	-2.6	10.3	0.2	·	·
COc1ccccc1NS(=O)(=O)c1ccc(SC)cc1	4.0	6.3*	2.1	0.2	-0.6	0.1
Cc1ccnc(SCc2nc3ccc(Cl)cn3c2Br)n1	6.6	-0.7	-40.1	0.3	·	·
Cc1sc2nc(C(C)C)n3c(=O)n(Cc4ccccn4)nc3c2c1C	-3.0	12.6*	-2.5	-0.1	-0.7	1.1
